Experimental data: PubChem BioAssay AID1611 (NINDS Approved Drug Screening Program, 2009)

Assay: HSE-luciferase reporter activators – cell-based (AID 1611)
Details: human cells, HSE-luciferase heat shock reporter; stronger effect = higher value

Row | Compound | fold change
1 | NNc1nncc2ccccc12 | 1.1
2 | C1CNCCN1 | 1.04
3 | CN(C)CCOC(c1ccccc1)c1ccccc1 (tested in a mixture with another compound) | 0.8
4 | c1coc(CNc2ncnc3nc[nH]c23)c1 | 1.22
5 | OCc1ccccc1O[C@@H]1O[C@H](CO)[C@@H](O)[C@H](O)[C@H]1O | 1.04
6 | NC(N)=N/N=C\c1c(Cl)cccc1Cl | 0.39
7 | O=C(OCC(O)CO)c1ccccc1Nc1ccnc2cc(Cl)ccc12 (centres undefined) | 0.5
8 | CN[C@@H]1[C@H](O)[C@H](NC)[C@H]2O[C@@]3(O)C(=O)C[C@@H](C)O[C@H]3O[C@@H]2[C@H]1O | 1.27
9 | CNCCC=C1c2ccccc2CCc2ccccc21 | 1.45
10 | Cc1ccc(C(=O)C(C)CN2CCCCC2)cc1 (centres undefined) | 0.93
11 | CN1C(C(=O)Nc2ccccn2)=C(O)c2sccc2S1(=O)=O | 0.84
12 | NCCCC(N)CC(=O)NCC1NC(=O)C(CO)NC(=O)C(N)CNC(=O)C(C2CCN=C(N)N2)NC(=O)/C(=C/NC(N)=O)NC1=O (centres undefined) | 0.59
13 | Oc1cccc(O)c1 | 1.06
14 | CCN1CCCC(OC(=O)C(c2ccccc2)c2ccccc2)C1 (centres undefined) | 0.74
15 | CN(C)CC/C=C1\c2ccccc2Sc2ccc(Cl)cc21 | 1.34
16 | CCOc1ccc(Cc2nccc3cc(OCC)c(OCC)cc23)cc1OCC | 1.35
17 | COc1ccccc1OCC(O)CO (centres undefined) | 1
18 | CC(C)NCC(O)COc1cccc2ccccc12 (centres undefined) | 0.95
19 | O=C(O)CCCCC1SCC2NC(=O)NC21 (centres undefined) | 2.49
20 | CO[C@H]1C[C@H](O[C@H]2[C@H](C)[C@@H](OC3O[C@H](C)C[C@H](N(C)C)[C@H]3O)[C@@H](C)C[C@]3(CO3)C(=O)[C@H](C)[C@@H](O)[C@@H](C)[C@@H](C)OC(=O)[C@@H]2C)O[C@@H](C)[C@@H]1O (some centres undefined) | 0.75

Row | Compound | fold change
21 | COc1c(C)c2c(c(O)c1C/C=C(\C)CCC(=O)O)C(=O)OC2 | 0.85
22 | Cc1ccc(/C(=C\CN2CCCC2)c2ccccn2)cc1 | 0.61
23 | C#CCN(C)Cc1ccccc1 | 1.01
24 | Nc1ncnc2c1ncn2[C@@H]1O[C@H](CO)[C@@H](O)[C@@H]1O | 1.52
25 | CC(C)[N+]1(C)C2CC[C@@H]1CC(OC(=O)C(CO)c1ccccc1)C2 (some centres undefined) | 0.91
26 | CCN(CC)CC(=O)Nc1c(C)cccc1C | 0.78
27 | CCCCCCOc1ccccc1C(N)=O | 0.59
28 | COC1=CC(=O)C[C@@H](C)[C@]12Oc1c(Cl)c(OC)cc(OC)c1C2=O | 0.94
29 | Nc1ncn([C@@H]2O[C@H](CO)[C@@H](O)[C@H]2O)c(=O)n1 | 1.3
30 | CO/N=C(\C(=O)NC1C(=O)N2C(C(=O)O)=C(CSc3nc(=O)c(O)nn3C)CS[C@H]12)c1csc(N)n1 (some centres undefined) | 0.94
31 | CN1CCc2cccc3c2C1Cc1ccc(O)c(O)c1-3 (centres undefined) | 0.71
32 | CCN(CC)CCOC(=O)C(c1ccccc1)c1ccccc1 | 1.24
33 | Nc1ccc(S(=O)(=O)Nc2ccnn2-c2ccccc2)cc1 | 0.94
34 | CO/N=C(/C(=O)NC1C(=O)N2C(C(=O)O)=C(COC(N)=O)CSC12)c1ccco1 (centres undefined) | 1
35 | CC1CCc2cc(F)cc3c(=O)c(C(=O)O)cn1c23 (centres undefined) | 1.07
36 | NC(=O)c1ccc[n+]([C@@H]2O[C@H](COP(=O)([O-])OP(=O)(O)OC[C@H]3O[C@@H](n4cnc5c(N)ncnc54)[C@H](O)[C@@H]3O)[C@@H](O)[C@H]2O)c1 | 1.11
37 | CC(Cc1ccc(O)c(O)c1)(NN)C(=O)O (centres undefined) | 1.02
38 | Oc1c(I)cc(I)c2cccnc12 | 1.19
39 | O=C(O)c1cc2cc(Cc3cccnc3)ccc2o1 | 0.83
